Measured values: ChEMBL document CHEMBL1961873, “Compounds: GSK PKIS; Assays: Nanosyn kinase panel” (2012)

Experiments:
[1] = target: Ribosomal protein S6 kinase alpha-6 (Homo sapiens) (UniProt Q9UK32); settings: at 1 µM;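 note: each value is a mean inhibition of RSK4 from a GSK PKIS panel screen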
[2] = target: T1, Serine/threonine-protein kinase Sgk1 (Homo sapiens) (UniProt O00141); settings: at 0.1 µM
T1 sequence (whole entry): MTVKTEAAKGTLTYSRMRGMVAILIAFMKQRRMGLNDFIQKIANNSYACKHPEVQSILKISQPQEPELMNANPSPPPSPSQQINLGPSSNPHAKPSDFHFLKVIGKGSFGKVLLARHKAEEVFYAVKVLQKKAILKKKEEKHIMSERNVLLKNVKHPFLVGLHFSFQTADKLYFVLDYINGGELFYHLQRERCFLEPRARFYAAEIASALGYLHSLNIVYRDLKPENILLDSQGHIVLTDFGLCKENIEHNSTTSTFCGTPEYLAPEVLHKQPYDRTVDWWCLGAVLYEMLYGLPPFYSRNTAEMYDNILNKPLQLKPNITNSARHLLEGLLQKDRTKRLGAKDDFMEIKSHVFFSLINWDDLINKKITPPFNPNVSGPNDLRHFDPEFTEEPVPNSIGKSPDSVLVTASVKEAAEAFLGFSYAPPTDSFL

[3] = target: T1, Serine/threonine-protein kinase Sgk1 (Homo sapiens); settings: at 1 µM
[4] = target: T2, Serine/threonine-protein kinase Sgk2 (Homo sapiens) (UniProt Q9HBY8); settings: at 0.1 µM
T2 sequence (whole entry): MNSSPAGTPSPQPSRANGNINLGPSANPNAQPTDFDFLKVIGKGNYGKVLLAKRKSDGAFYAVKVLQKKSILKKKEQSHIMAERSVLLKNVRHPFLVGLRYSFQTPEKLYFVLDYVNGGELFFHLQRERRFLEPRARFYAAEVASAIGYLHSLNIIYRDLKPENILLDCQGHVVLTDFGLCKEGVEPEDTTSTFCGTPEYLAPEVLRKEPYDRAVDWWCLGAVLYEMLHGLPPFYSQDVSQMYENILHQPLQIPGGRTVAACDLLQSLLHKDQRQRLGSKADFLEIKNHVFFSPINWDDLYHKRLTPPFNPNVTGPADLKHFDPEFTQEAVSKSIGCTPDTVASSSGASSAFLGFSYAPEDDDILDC

[5] = target: T2, Serine/threonine-protein kinase Sgk2 (Homo sapiens); settings: at 1 µM
[6] = target: T3, Serine/threonine-protein kinase Sgk3 (Homo sapiens) (UniProt Q96BR1); settings: at 0.1 µM
T3 sequence (whole entry): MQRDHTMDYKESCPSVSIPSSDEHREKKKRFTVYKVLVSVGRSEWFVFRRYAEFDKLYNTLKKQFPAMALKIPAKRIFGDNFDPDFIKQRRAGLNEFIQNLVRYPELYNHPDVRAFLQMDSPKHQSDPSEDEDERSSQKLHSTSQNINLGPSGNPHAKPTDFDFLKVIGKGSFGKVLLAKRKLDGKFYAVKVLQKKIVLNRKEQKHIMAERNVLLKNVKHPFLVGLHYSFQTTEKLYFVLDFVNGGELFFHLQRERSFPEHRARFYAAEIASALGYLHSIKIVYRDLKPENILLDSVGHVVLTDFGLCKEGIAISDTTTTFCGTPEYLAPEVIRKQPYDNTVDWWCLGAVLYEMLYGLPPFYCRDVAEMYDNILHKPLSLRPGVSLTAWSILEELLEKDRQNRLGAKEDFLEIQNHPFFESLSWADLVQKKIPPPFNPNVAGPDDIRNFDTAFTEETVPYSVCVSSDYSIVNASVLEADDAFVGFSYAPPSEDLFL

[7] = target: T3, Serine/threonine-protein kinase Sgk3 (Homo sapiens); settings: at 1 µM
[8] = target: 5'-AMP-activated protein kinase catalytic subunit alpha-1 (Homo sapiens) (UniProt Q13131); settings: at 0.1 µM
Chain of 5'-AMP-activated protein kinase catalytic subunit alpha-1 (Homo sapiens) (Q13131 whole entry, looked up): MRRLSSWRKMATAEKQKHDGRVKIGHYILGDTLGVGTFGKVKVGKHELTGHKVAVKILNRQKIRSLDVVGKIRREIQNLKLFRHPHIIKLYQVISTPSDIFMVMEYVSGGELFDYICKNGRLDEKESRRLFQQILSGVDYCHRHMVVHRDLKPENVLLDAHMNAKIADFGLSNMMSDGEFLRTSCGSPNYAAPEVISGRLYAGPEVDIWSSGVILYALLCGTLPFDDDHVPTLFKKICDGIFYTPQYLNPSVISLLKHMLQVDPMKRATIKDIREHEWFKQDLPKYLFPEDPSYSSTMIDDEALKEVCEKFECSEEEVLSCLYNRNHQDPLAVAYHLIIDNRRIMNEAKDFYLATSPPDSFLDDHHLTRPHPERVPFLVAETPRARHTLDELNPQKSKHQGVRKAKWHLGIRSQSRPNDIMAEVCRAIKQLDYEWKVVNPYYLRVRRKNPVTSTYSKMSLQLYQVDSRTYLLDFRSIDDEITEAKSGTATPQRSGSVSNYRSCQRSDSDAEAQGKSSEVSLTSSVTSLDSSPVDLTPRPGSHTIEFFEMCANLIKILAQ

[9] = target: 5'-AMP-activated protein kinase catalytic subunit alpha-1 (Homo sapiens) (UniProt Q13131); settings: at 1 µM
[10] = target: 5'-AMP-activated protein kinase catalytic subunit alpha-2 (Homo sapiens) (UniProt P54646); settings: at 0.1 µM
Chain of 5'-AMP-activated protein kinase catalytic subunit alpha-2 (Homo sapiens) (P54646 whole entry, looked up): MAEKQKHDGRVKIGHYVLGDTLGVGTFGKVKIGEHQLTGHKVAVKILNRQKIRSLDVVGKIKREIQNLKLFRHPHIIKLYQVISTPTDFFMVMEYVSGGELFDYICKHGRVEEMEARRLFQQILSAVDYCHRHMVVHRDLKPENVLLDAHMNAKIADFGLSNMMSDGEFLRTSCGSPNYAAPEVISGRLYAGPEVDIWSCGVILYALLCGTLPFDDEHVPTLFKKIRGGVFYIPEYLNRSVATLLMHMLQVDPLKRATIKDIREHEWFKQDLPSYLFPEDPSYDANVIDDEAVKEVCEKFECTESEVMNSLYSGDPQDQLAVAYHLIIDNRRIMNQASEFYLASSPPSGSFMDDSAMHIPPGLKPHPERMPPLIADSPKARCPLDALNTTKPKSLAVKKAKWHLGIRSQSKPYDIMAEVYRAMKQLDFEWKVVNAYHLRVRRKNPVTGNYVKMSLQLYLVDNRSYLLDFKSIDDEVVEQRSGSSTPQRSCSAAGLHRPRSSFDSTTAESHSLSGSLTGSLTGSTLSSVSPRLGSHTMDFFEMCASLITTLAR

[11] = target: 5'-AMP-activated protein kinase catalytic subunit alpha-2 (Homo sapiens) (UniProt P54646); settings: at 1 µM
[12] = target: T4, NUAK family SNF1-like kinase 1 (Homo sapiens) (UniProt O60285); settings: at 0.1 µM
T4 sequence (whole entry): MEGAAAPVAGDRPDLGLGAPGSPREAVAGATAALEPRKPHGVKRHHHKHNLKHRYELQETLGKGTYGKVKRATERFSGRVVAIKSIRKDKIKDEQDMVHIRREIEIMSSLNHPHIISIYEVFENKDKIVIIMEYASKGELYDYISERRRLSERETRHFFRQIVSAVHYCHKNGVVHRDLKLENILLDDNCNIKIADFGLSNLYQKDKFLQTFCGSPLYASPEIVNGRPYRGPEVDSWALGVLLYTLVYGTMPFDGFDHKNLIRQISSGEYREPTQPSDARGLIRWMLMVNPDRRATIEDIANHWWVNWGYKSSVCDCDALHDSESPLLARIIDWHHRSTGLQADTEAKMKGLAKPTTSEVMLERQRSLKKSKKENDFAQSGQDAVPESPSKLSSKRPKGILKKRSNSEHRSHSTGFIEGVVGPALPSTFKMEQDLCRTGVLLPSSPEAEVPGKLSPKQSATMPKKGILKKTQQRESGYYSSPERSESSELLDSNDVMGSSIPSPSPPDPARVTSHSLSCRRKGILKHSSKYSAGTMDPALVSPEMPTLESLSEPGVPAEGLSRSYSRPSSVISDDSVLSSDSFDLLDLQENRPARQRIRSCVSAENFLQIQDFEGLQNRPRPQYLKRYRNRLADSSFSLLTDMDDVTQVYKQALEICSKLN

[13] = target: T4, NUAK family SNF1-like kinase 1 (Homo sapiens); settings: at 1 µM
[14] = target: T5, Serine/threonine-protein kinase BRSK1 (Homo sapiens) (UniProt Q8TDC3); settings: at 0.1 µM
T5 sequence (whole entry): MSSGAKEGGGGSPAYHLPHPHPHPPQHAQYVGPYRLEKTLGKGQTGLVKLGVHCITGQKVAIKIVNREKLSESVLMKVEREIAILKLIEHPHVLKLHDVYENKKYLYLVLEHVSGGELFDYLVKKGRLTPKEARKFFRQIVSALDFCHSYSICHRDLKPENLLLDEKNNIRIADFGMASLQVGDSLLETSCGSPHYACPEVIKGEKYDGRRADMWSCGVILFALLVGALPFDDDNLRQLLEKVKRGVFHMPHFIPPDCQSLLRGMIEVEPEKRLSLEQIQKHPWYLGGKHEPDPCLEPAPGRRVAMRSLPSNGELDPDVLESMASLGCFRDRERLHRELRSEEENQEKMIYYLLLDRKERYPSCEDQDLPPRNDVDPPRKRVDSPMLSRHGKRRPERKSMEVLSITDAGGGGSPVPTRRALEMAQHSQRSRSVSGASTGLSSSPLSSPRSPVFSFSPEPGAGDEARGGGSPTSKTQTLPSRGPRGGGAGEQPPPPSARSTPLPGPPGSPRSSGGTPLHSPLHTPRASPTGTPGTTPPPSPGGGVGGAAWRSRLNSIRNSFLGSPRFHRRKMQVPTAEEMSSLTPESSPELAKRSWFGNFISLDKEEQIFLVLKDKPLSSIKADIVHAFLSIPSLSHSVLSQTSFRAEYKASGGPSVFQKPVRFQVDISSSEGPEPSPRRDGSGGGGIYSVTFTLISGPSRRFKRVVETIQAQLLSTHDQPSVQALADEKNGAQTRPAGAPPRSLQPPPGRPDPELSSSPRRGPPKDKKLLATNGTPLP

[15] = target: T5, Serine/threonine-protein kinase BRSK1 (Homo sapiens); settings: at 1 µM
[16] = target: T6, Serine/threonine-protein kinase BRSK2 (Homo sapiens) (UniProt Q8IWQ3); settings: at 0.1 µM
T6 sequence (whole entry): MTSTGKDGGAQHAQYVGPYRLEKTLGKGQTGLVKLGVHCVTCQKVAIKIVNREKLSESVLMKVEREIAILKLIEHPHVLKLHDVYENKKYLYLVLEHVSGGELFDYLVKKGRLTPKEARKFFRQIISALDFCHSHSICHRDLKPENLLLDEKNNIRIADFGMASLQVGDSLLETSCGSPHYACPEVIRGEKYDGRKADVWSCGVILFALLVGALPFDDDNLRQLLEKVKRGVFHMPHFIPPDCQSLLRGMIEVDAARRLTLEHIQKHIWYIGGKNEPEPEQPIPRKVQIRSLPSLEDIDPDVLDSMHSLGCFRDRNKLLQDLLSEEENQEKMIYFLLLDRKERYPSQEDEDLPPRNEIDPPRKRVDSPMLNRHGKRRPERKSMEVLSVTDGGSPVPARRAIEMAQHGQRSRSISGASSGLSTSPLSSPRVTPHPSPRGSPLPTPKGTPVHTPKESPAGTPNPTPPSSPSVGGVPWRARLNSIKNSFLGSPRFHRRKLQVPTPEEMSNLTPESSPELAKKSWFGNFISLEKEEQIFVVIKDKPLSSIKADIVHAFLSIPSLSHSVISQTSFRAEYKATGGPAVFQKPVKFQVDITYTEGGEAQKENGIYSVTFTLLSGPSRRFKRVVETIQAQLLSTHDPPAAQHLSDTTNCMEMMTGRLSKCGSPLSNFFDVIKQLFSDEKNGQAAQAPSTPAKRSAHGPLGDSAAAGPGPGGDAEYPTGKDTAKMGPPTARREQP

[17] = target: T6, Serine/threonine-protein kinase BRSK2 (Homo sapiens); settings: at 1 µM
[18] = target: Calcium/calmodulin-dependent protein kinase type 1D (Homo sapiens) (UniProt Q8IU85); settings: at 0.1 µM
Chain of Calcium/calmodulin-dependent protein kinase type 1D (Homo sapiens) (Q8IU85 whole entry, looked up): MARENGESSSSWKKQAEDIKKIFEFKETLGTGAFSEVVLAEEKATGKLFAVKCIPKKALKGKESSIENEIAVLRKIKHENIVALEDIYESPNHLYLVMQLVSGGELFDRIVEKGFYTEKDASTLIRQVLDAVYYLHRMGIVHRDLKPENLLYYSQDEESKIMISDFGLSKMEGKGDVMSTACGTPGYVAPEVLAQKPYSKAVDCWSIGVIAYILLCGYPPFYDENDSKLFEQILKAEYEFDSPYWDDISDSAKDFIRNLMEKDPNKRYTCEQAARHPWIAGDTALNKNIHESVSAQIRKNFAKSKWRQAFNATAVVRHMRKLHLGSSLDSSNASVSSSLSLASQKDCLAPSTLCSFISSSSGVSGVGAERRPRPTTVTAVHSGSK

[19] = target: Calcium/calmodulin-dependent protein kinase type 1D (Homo sapiens) (UniProt Q8IU85); settings: at 1 µM
[20] = target: Calcium/calmodulin-dependent protein kinase type II subunit alpha (Homo sapiens) (UniProt Q9UQM7); settings: at 0.1 µM;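 note: reported values are averages (mean inhibition of CAMK2A)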
Chain of Calcium/calmodulin-dependent protein kinase type II subunit alpha (Homo sapiens) (Q9UQM7 whole entry): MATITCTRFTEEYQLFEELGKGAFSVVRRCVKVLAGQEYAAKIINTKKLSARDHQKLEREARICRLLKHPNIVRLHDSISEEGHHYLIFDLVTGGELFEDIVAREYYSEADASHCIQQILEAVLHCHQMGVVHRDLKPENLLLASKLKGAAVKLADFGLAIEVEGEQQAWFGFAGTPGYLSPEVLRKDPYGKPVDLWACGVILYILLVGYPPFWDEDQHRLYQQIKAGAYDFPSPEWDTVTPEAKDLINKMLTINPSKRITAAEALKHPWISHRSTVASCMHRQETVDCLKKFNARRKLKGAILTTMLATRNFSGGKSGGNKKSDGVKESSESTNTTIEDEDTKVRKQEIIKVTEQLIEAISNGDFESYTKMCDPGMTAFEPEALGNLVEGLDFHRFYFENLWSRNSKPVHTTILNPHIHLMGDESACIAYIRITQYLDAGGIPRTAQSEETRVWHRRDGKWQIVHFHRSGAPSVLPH

Chain of Ribosomal protein S6 kinase alpha-6 (Homo sapiens) (Q9UK32 whole entry): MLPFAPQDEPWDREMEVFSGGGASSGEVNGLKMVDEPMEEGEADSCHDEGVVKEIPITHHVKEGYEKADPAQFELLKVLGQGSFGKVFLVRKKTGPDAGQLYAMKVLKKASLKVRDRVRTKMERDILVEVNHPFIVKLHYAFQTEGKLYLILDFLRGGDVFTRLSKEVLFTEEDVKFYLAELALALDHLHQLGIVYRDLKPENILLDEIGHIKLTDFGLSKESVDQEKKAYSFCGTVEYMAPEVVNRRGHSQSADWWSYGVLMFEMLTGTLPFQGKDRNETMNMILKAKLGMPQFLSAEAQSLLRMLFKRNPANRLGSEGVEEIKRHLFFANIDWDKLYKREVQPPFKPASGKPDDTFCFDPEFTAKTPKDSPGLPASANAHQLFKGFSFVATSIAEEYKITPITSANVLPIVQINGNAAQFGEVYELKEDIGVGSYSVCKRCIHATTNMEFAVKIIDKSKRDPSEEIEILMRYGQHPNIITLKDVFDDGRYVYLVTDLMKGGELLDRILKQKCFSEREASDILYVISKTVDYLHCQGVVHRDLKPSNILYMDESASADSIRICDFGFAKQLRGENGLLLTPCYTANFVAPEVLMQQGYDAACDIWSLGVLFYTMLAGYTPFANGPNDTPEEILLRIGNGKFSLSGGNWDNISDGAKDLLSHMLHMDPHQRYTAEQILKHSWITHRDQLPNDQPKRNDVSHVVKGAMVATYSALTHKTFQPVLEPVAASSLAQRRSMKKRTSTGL

SMILES	inhibition [1]	inhibition [2]	inhibition [3]	inhibition [4]	inhibition [5]	inhibition [6]	inhibition [7]	inhibition [8]	inhibition [9]	inhibition [10]	inhibition [11]	inhibition [12]	inhibition [13]	inhibition [14]	inhibition [15]	inhibition [16]	inhibition [17]	inhibition [18]	inhibition [19]	inhibition [20]
COc1ccc2ncn(-c3cc(O[C@H](C)c4ccccc4C(F)(F)F)c(C(N)=O)s3)c2c1	9.8%	0.33%	0.95%	-1.23%	0.53%	-0.12%	0.72%	-0.57%	3.14%	0.8%	2.72%	5.12%	43.5%	2.49%	25.8%	6.06%	36.5%	0.14%	1.96%	-1.63%
COc1cc(N2CCN(C(C)C)CC2)ccc1Nc1nc(Nc2cccc3ncccc23)c2cc[nH]c2n1	2.88%	1.18%	-0.91%	-3.32%	-0.85%	0.42%	0.55%	0.27%	0.86%	0.57%	0.77%	13.2%	47.5%	-0.07%	0.86%	-0.35%	-0.59%	1.82%	17.8%	-2.58%
CCn1c(-c2nonc2N)nc2cncc(C(=O)NCCNC)c21	37.3%	3.75%	18.1%	2.29%	17.7%	21.3%	66.2%	3.01%	8.23%	2.58%	4.46%	-0.78%	2.03%	0.66%	6.23%	2.51%	9.29%	-0.23%	0.83%	2.44%
CNC(=O)c1ncccc1Nc1nc(Nc2cc3c(cc2OC)CCCN3C(=O)CN(C)C)nc2[nH]ccc12	19.7%	2.04%	2.57%	0.57%	1.29%	4.05%	4.49%	5.47%	6.88%	3.31%	8.1%	5.36%	8.33%	3.14%	4.58%	3.37%	4.64%	1.94%	12.9%	4.09%
